From PubChem BioAssay
The source made the active and inactive calls.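 The calls were made as follows, unless noted: active = visual image review flags a hit and inhibition of aggregation exceeds 20%; inconclusive = visual hit but inhibition at or below 20%; inactive = no hit on visual image review.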

Key:
[1] = inhibitors of TNFa-induced NFkB p65 translocation, primary screen, imaging, HUVEC, MLSMR starter and 10KST1 sets (AID 438;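 active = inhibition above 20% together with a positive visual image hit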;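 also: compound added about 3h40 before a 20 min TNFalpha stimulation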;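 as to inhibition: signal is the nuclear over cytoplasmic p65 intensity ratio per well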); conditions: HUVEC TNFa-induced p65 nuclear translocation; cell count: measured here: nuclei count (cytotoxicity indicator), at 2.08 µM; inhibition: at 2 µM, stronger effect = higher value, 0% TNFa-plus-vehicle, 100% no-TNFa wells
[2] = reduction of polyQ htt aggregates in cells – imaging, exon1htt(103Q)mCFP cells, high-content imaging, primary screen (AID 483); conditions: exon1htt(103Q)mCFP cell line, aggregate imaging, at 2 µM; inhibition of aggregation: stronger effect = higher value; nuclei count: measured here: cell count, toxicity;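 also: compound exposure lasted 3 days before fixation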;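 as to nuclei count: percent of the per-plate median nuclei count of sample wells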
[3] = endothelial E-selectin expression blockers – imaging, HUVEC, immunofluorescence, MLSMR starter and 10KST1 sets, primary screen (AID 487;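 active = visually confirmed hit in the image check and inhibition above 20%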;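 as to inhibition: signal is fraction of cell area covered by stained E-selectin grains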;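 as to nuclei count: 100% = median nuclei count of all wells on the same plate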); conditions: HUVEC TNFalpha-induced E-selectin immunofluorescence imaging, at 2 µM; inhibition: stronger effect = higher value; nuclei count: measured here: cell number, toxicity
[4] = target: Voltage-gated potassium channel subunit beta-2 (Rattus norvegicus) (UniProt P62483); experiment: inhibitors of rat Kvbeta2 reductase activity – biochemical, NADPH fluorescence, primary screen (AID 622;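 active = fluorescence slope higher than the sample average by over 3 SD, cut at about -0.22 in these data, passing the limit was not always enough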;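 also: slope of raw intensity against log time taken from 70 to 1610 s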); conditions: recombinant KvBeta, 4-cyanobenzaldehyde reduction, at 10 µM, stronger effect = higher value
[5] = target: Voltage-gated potassium channel subunit beta-2 (Rattus norvegicus) (UniProt P62483); experiment: enhancers of rat Kvbeta2 NADPH turnover – biochemical, NADPH fluorescence, primary screen (AID 623;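 active = NADPH fluorescence slope more negative than the mean of all samples by about 3 SD, 99.7% confidence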;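 also: fluorescence intensity change per second fitted from 20 to 320 s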); conditions: Recombinant KvBeta, NADPH fluorescence decrease slope, 10 min; at 10 µM; stronger effect = lower value
[6] = target: Alpha-2C adrenergic receptor (Homo sapiens) (UniProt P18825); experiment: compounds altering alpha2C-coupled GIRK flux – cell-based, HEK293 alpha2C/GIRK1/2, thallium flux, primary screen (AID 624;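 active = fluorescence slope after compound addition differing from the mean of all screened samples at 99.7% confidence, in either direction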;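 also: slope of fluorescence ratio to pre-addition baseline per second over 15 to 24 s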); conditions: thallium flux BTC fluorescence, at 10 µM, actives lie on both sides
[7] = blockers of RIG-like receptor reporter activation – cell-based, Sendai virus stimulus, luciferase, 10K MLSCN set, TLR/RLR signaling modifier project, primary screen (AID 602276;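 active = inhibition at or above 50% at 10 µM; inactive = inhibition below 50%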;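 also: firefly luciferase from ISG56 promoter only with Renilla not read in this screen; 0% = Sendai virus plus DMSO and 100% = medium plus DMSO without virus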); conditions: HEK293 RL24 IRF3 luciferase reporter, at 10 µM, stronger effect = higher value
[8] = TLR3 IRF3 reporter activation blockers – cell-based, poly I:C stimulus, luciferase, 10K MLSCN set, primary screen (AID 602277;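 active = inhibition of the reporter signal at or above 50%; inactive = inhibition below 50%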); conditions: HEK293-TLR3 RL24 IRF3 luciferase reporter, at 10 µM, stronger effect = higher value

Voltage-gated potassium channel subunit beta-2 (Rattus norvegicus), sequence (P62483 whole entry, looked up): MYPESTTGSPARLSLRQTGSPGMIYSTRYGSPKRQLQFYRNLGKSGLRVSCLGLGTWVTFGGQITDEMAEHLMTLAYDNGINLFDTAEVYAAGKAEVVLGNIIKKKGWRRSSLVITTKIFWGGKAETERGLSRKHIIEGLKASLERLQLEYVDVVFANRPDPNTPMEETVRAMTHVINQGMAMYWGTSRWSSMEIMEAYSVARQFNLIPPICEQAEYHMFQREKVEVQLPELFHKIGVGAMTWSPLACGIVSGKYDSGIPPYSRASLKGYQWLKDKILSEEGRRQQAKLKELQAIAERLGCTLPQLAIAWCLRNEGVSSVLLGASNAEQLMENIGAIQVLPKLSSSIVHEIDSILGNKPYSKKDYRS
Alpha-2C adrenergic receptor (Homo sapiens), sequence (P18825 whole entry, looked up): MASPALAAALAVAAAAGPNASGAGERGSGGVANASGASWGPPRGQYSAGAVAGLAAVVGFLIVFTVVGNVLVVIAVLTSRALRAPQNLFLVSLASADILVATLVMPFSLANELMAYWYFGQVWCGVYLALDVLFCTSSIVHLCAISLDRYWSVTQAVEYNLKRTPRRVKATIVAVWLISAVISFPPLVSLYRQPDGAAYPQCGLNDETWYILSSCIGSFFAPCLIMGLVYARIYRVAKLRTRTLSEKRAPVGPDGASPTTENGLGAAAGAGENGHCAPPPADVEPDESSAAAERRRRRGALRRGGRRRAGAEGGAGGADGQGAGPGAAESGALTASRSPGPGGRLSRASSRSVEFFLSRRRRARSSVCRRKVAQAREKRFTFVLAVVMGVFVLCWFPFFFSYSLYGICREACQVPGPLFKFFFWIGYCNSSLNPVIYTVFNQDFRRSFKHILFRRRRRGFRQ

Row | Compound | cell count [1] | inhibition [1] | inhibition of aggregation [2] | nuclei count [2] [%] | inhibition [3] | nuclei count [3] [%] | fluorescence slope [4] | NADPH fluorescence slope [5] | slope [6] | inhibition [7] | inhibition [8]
1 | CCN(c1cccc(C(F)(F)F)c1)S(=O)(=O)c1ccc2c(c1)CCN2C(=O)C1CC1 | 495 | 2.7% (inactive) | 3.1% (inactive) | 97.3 | -51.5% (inactive) | 104 | -0.405 (inactive) | -4.7e-05 (inactive) | 0.00287 (inactive) | -11.8% (inactive) | -25.9% (inactive)
2 | COc1cccc(-c2nnc(NC(=O)c3ccccc3Br)o2)c1 | 718 | -6.9% (inactive) | -5.7% (inactive) | 110 | -17.4% (inactive) | 117 | -0.421 (inactive) | -3.3e-05 (inactive) | 0.00691 (inactive) | 4.13% (inactive) | 17.2% (inactive)
3 | CCOc1ccc(S(=O)(=O)N2CCN(c3ccc(C)cc3C)CC2)cc1 | 821 | 5.7% (inactive) | -66.1% (inactive) | 98.4 | -30.7% (inactive) | 110 | -0.578 (inactive) | -2.7e-05 (inactive) | 0.00897 (inactive) | -5.26% (inactive) | 11.7% (inactive)
4 | CCN(CC)S(=O)(=O)c1ccc(S(=O)(=O)N(Cc2ccccn2)Cc2ccco2)cc1 | 322 | -0.8% (inactive) | -9.2% (inactive) | 112 | -68.2% (inactive) | 123 | -0.608 (inactive) | 6.2e-06 (inactive) | 0.00512 (inactive) | 6.58% (inactive) | 18.5% (inactive)
5 | Cc1ccccc1Nc1nc(N)nc(CSCc2c(C)noc2C)n1 | 347 | -15.8% (inactive) | -2.4% (inactive) | 93.8 | -16.2% (inactive) | 117 | -0.361 (inactive) | -5.1e-05 (inactive) | 0.00597 (inactive) | -21.3% (inactive) | -33.2% (inactive)
6 | CCN(CC)CCCN1C(=O)C(=O)/C(=C(/O)c2ccc3c(c2)OCO3)C1c1ccccn1 (stereo not drawn) | 621 | 1.8% (inactive) | 21.9% (inactive) | 85.9 | -18.3% (inactive) | 90.7 | -0.495 (inactive) | -4.9e-05 (inactive) | 0.00526 (inactive) | -5.97% (inactive) | 12.1% (inactive)
7 | O=C(CSc1ncnc2nc[nH]c12)c1ccc(Cl)cc1 | 728 | -12.4% (inactive) | 9.4% (inactive) | 101 | 5.4% (inactive) | 95 | -0.5 (inactive) | -1.4e-05 (inactive) | 0.00583 (inactive) | -2.82% (inactive) | -23.1% (inactive)
8 | Cc1ccccc1NC(=O)NCCCN1CCN(C2CCCCC2)CC1 | 411 | -1.8% (inactive) | 8.9% (inactive) | 81.8 | -119% (inactive) | 108 | -0.61 (inactive) | 2.5e-06 (inactive) | 0.00551 (inactive) | 3.03% (inactive) | 13% (inactive)
9 | COc1ccc(CCN2CC(O)=C(c3nc4ccccc4c(=O)[nH]3)C2=N)cc1OC | 642 | -0.8% (inactive) | -7.4% (inactive) | 83.2 | -35.6% (inactive) | 98.6 | -0.489 (inactive) | -1e-06 (inactive) | 0.00682 (inactive) | 2.39% (inactive) | 7.15% (inactive)
10 | O=S(=O)(c1ccc(F)c(Cl)c1)N1CCCC1 | 331 | 2.2% (inactive) | 8.7% (inactive) | 98.5 | 31.8% (inactive) | 99.6 | -0.486 (inactive) | -1e-05 (inactive) | 0.00653 (inactive) | 2.45% (inactive) | 30.3% (inactive)
11 | O=C(Nc1nc(-c2ccncc2)cs1)C1COc2ccccc2O1 (stereo not drawn) | 646 | -4.9% (inactive) | -3.1% (inactive) | 118 | -28.4% (inactive) | 119 | -0.608 (inactive) | -3.7e-05 (inactive) | 0.00702 (inactive) | -5.76% (inactive) | -29.4% (inactive)
12 | COc1cc2c(cc1OC)C(c1ccc(C)o1)CC(=O)N2 (stereo not drawn) | 748 | 0% (inactive) | -33.4% (inactive) | 112 | -48.1% (inactive) | 122 | -0.574 (inactive) | -3e-05 (inactive) | 0.00589 (inactive) | 11.9% (inactive) | 30.4% (inactive)
13 | CC(NCc1ccco1)C(=O)N1CCc2ccccc2C1 (stereo not drawn) | 705 | -49% (inactive) | 6.5% (inactive) | 105 | 27% (inactive) | 108 | -0.48 (inactive) | -0.000253 (inactive) | 0.00559 (inactive) | -8.88% (inactive) | 1.37% (inactive)
14 | O=C(c1ccccc1-c1nc(-c2ccccc2)no1)N1CCCC1 | 600 | -8.6% (inactive) | 0.7% (inactive) | 90.5 | 51% (inactive) | 85.6 | -0.534 (inactive) | -2.8e-05 (inactive) | 0.00572 (inactive) | -20.5% (inactive) | -38.1% (inactive)
15 | CCN(CCCNC(=O)CCNC(=O)Cn1ccc2ccccc2c1=O)c1ccccc1 | 393 | 4.5% (inactive) | -6.3% (inactive) | 103 | -106% (inactive) | 118 | -0.441 (inactive) | -8.2e-06 (inactive) | 0.00588 (inactive) | -0.268% (inactive) | -15.2% (inactive)
16 | COc1ccc(-n2c(Cc3cccn3C)nnc2SCC(=O)Nc2ccccc2)cc1 | 527 | -11.3% (inactive) | 6.5% (inactive) | 79.8 | -20.6% (inactive) | 116 | -0.55 (inactive) | -2.9e-05 (inactive) | 0.00572 (inactive) | 15.3% (inactive) | 36.7% (inactive)
17 | N#Cc1nc(-c2ccco2)oc1NCCc1ccccc1 | 686 | -7.5% (inactive) | -10.1% (inactive) | 88.8 | -3% (inactive) | 107 | -0.463 (inactive) | -4.3e-05 (inactive) | 0.0039 (inactive) | -33.8% (inactive) | -56.1% (inactive)
18 | CCCS(=O)(=O)N1CCC(C(=O)NCCN2CCCC2)CC1 | 201 | -6.8% (inactive) | 12.3% (inactive) | 104 | 30.3% (inactive) | 70.1 | -0.405 (inactive) | -3.3e-05 (inactive) | 0.00665 (inactive) | 13.8% (inactive) | 19.2% (inactive)
19 | C=C(C)Cn1c(-c2ccccc2)nc2ccccc21 | 326 | -5.5% (inactive) | -4.2% (inactive) | 113 | -17.6% (inactive) | 104 | -0.512 (inactive) | -5.5e-05 (inactive) | 0.00476 (inactive) | 14.4% (inactive) | 2.46% (inactive)
20 | CC1(C)Cc2cccc(OCC(O)CN3CCN(c4ccccn4)CC3)c2O1 (stereo not drawn) | 518 | -7.3% (inactive) | 3.5% (inactive) | 92.3 | -90.2% (inactive) | 111 | -0.624 (inactive) | -2e-05 (inactive) | 0.00547 (inactive) | -6.85% (inactive) | -0.552% (inactive)
21 | CCn1c(SCC(=O)Nc2cc(NC(C)=O)ccc2OC)nnc1-c1ccccn1 | 630 | 6.5% (inactive) | 3.4% (inactive) | 89.9 | 51.6% (inactive) | 92.7 | -0.541 (inactive) | 1.5e-05 (inactive) | 0.00559 (inactive) | 10.3% (inactive) | 8.37% (inactive)
22 | NC(=O)c1cccc(S(=O)(=O)N2CCCCC2)c1 | 417 | 3% (inactive) | 15.9% (inactive) | 105 | 47.1% (inactive) | 87.4 | -0.473 (inactive) | -4.7e-05 (inactive) | 0.006 (inactive) | 4.76% (inactive) | 31.6% (inactive)
23 | Cc1nc(C)c(C(=O)C2=C(O)C(=O)N(CCN3CCOCC3)C2c2ccco2)s1 (stereo not drawn) | 244 | -3.2% (inactive) | 0.6% (inactive) | 86.3 | -2.9% (inactive) | 104 | -0.388 (inactive) | -2.3e-06 (inactive) | 0.00517 (inactive) | 11% (inactive) | 6.93% (inactive)
24 | O=C(COC(=O)C12CC3CC(CC(O)(C3)C1)C2)N1CCN(S(=O)(=O)c2ccc(Cl)cc2)CC1 | 371 | 4.7% (inactive) | 0.7% (inactive) | 95.7 | -72.7% (inactive) | 97.2 | -0.33 (inactive) | -1.9e-05 (inactive) | 0.00661 (inactive) | 8.77% (inactive) | 18% (inactive)
25 | O=C(CSc1nc(-c2ccccc2)cs1)NC(=O)NCc1ccco1 | 355 | -1.1% (inactive) | 1% (inactive) | 75.7 | -105% (inactive) | 125 | -0.429 (inactive) | 3.1e-06 (inactive) | 0.00572 (inactive) | 18.5% (inactive) | 3.13% (inactive)
26 | OC(COc1ccccc1)CN1C2=NCCCN2c2ccccc21 (stereo not drawn) | 295 | 1.6% (inactive) | -3.1% (inactive) | 81.2 | 5.3% (inactive) | 79.2 | -0.608 (inactive) | -4.2e-06 (inactive) | 0.00402 (inactive) | 20% (inactive) | 30.6% (inactive)
27 | COC(=O)c1cc(OC)c(OC)cc1NC(=O)CCC1CCCC1 | 452 | 3.7% (inactive) | 14.1% (inactive) | 104 | -78.6% (inactive) | 101 | -0.637 (inactive) | -1e-05 (inactive) | 0.00682 (inactive) | 12.6% (inactive) | 22.5% (inactive)
28 | Cc1ccc(C(C(=O)NC(C)(C)C)N(C(=O)c2csnn2)c2cccc(F)c2)o1 (stereo not drawn) | 357 | 4.3% (inactive) | 7.8% (inactive) | 93.7 | -33.5% (inactive) | 81.8 | -0.492 (inactive) | 8.2e-06 (inactive) | 0.00622 (inactive) | 8.19% (inactive) | 20.7% (inactive)
